According to PubChem BioAssay (NCI):
About 79,000 compounds went through this panel and 15% of them were active in at least one assay; those are over-represented in the sample as a whole. Calls of active or inactive are those of the source. No stated cut-off is given here; in the data, active means growth inhibition above about 70%; inactive means the rest.

Tests used:
[1] = NCI Yeast Anticancer Drug Screen. Data for the rad52 strain (AID 147);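 further: 0% = growth of vehicle-treated control cultures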; conditions: S. cerevisiae rad52 mutant growth inhibition, stronger effect = higher value
Summary of the method: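 Yeast strain carrying a DNA damage repair alteration was exposed to test compounds. Growth inhibition was measured relative to vehicle-treated controls.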

[2] = NCI Yeast Anticancer Drug Screen. Data for the wt1 strain (AID 149);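 further: 0% = growth of vehicle-treated wt1 cultures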; conditions: S. cerevisiae wt1 strain (SPY 50644) growth inhibition, stronger effect = higher value
Summary of the method: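 wt1 strain grown with compound or vehicle; inhibition taken from the growth difference.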

[3] = NCI Yeast Anticancer Drug Screen. Data for the rad50EPP+ strain (AID 151);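 further: 0% = growth of vehicle-treated control cultures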; conditions: S. cerevisiae rad50 mutant strain, stronger effect = higher value
Summary of the method: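 Yeast strain carrying rad50 alteration (rad50EPP+) exposed to compounds; growth inhibition measured relative to vehicle-treated controls.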

[4] = NCI Yeast Anticancer Drug Screen. Data for the mgt1 strain (AID 153); conditions: S. cerevisiae mgt1 mutant growth inhibition, stronger effect = higher value
Summary of the method: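 Yeast mgt1 strain (DNA repair/cell-cycle alteration panel) exposed to compounds; growth inhibition measured relative to vehicle-treated controls.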

[5] = NCI Yeast Anticancer Drug Screen. Data for the rad50 strain (AID 155);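 further: 0% = growth of vehicle-only cultures of the same strain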; conditions: S. cerevisiae rad50 strain growth inhibition, stronger effect = higher value
Summary of the method: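 DNA repair mutant yeast, compound exposure, growth read-out; inhibition is taken relative to vehicle.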

[6] = NCI Yeast Anticancer Drug Screen. Data for the mec2-1 strain (AID 157); conditions: S. cerevisiae mec2-1 strain, stronger effect = higher value
Summary of the method: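 mec2-1 yeast strain, carrying an alteration in DNA damage repair or cell cycle control, was exposed to compounds; growth inhibition was measured relative to vehicle-treated controls.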

[7] = NCI Yeast Anticancer Drug Screen. Data for the rad14 strain (AID 159);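 further: 0% = growth of vehicle-treated control cultures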; conditions: S. cerevisiae rad14 strain growth inhibition, stronger effect = higher value
Summary of the method: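 DNA repair-defective yeast, compound-exposed; % growth inhibition derived by comparison with vehicle-treated controls.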

[8] = NCI Yeast Anticancer Drug Screen. Data for the sgs1 mgt1 strain (AID 161);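 further: 0% = growth of cultures given vehicle only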; conditions: S. cerevisiae sgs1 mgt1 strain, stronger effect = higher value
Summary of the method: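 This yeast growth screen uses a strain with defined DNA-repair lesions; compound-treated growth is compared with vehicle-treated growth.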

[9] = NCI Yeast Anticancer Drug Screen. Data for the CLN2oe strain (AID 163);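 further: 0% = growth of vehicle-only control cultures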; conditions: S. cerevisiae CLN2oe strain, stronger effect = higher value
Summary of the method: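 Yeast cells carrying a defined cell-cycle control alteration were exposed to test compounds. Growth inhibition was scored against vehicle-treated control cultures.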

[10] = NCI Yeast Anticancer Drug Screen. Data for the cln2 rad14 strain (AID 165);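 further: 0% = growth equal to vehicle treated cultures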; conditions: S. cerevisiae cln2 rad14 strain, stronger effect = higher value
Summary of the method: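 Yeast carrying cln2 and rad14 alterations (cell cycle control and DNA damage repair) were exposed to compounds. Growth inhibition was measured against vehicle-treated controls.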

[11] = NCI Yeast Anticancer Drug Screen. Data for the bub3 strain (AID 167); conditions: S. cerevisiae bub3 mutant strain, stronger effect = higher value
Summary of the method: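 In this screen, a yeast mutant lacking normal mitotic checkpoint function is challenged with compound. Relative growth versus vehicle gives the inhibition value.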

[12] = NCI Yeast Anticancer Drug Screen. Data for the wt2 strain (AID 169);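 further: 0% = growth of vehicle-treated yeast cultures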; conditions: S. cerevisiae wt2 strain growth inhibition, stronger effect = higher value
Summary of the method: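 Yeast cells were exposed to test compounds, and growth inhibition was measured relative to vehicle-treated controls.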

[13] = NCI Yeast Anticancer Drug Screen. Data for the mlh1 strain (AID 171);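 further: 0% = growth of vehicle-treated control cultures of the same strain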; conditions: S. cerevisiae mlh1 strain growth inhibition, stronger effect = higher value
Summary of the method: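 Yeast carrying a defined genetic alteration in DNA damage repair or cell cycle control were exposed to test compounds. Growth inhibition was measured relative to vehicle-treated controls.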

[14] = NCI Yeast Anticancer Drug Screen. Data for the sgs1 strain (AID 173);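 further: 0% = growth of vehicle-only control cultures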; conditions: S. cerevisiae sgs1 mutant, stronger effect = higher value
Summary of the method: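 Yeast mutant strains carrying defined defects in DNA damage repair or cell cycle control were exposed to test compounds. Growth inhibition was scored against vehicle-treated controls.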

[15] = NCI Yeast Anticancer Drug Screen. Data for the mlh1 rad18 strain (AID 175); conditions: S. cerevisiae mlh1 rad18 strain growth inhibition, stronger effect = higher value
Summary of the method: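 Growth inhibition of the yeast strain was measured after compound exposure and expressed relative to vehicle-treated controls. The strain carries defined defects in DNA damage repair.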

[16] = NCI Yeast Anticancer Drug Screen. Data for the rad18 strain (AID 177); conditions: S. cerevisiae rad18 mutant growth inhibition, stronger effect = higher value
Summary of the method: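 Yeast carrying a defined DNA damage repair alteration were exposed to compounds. Growth inhibition was expressed relative to vehicle-treated controls.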

[17] = at 5.0 µM (retest, dose inferred, filed as 0.5)
[18] = at 50.0 µM (retest, dose inferred, filed as 5.0)

Measured: growth inhibition

CC(CC(C)(C)[N+](C)(C)C)[N+](C)(C)C (stereo unspecified)
inactive: [1]; at 1.2 µM 13% | [1]; at 3.7 µM 1% | [1]; at 11.0 µM 13% | [1]; at 33.0 µM 15% | [1]; at 100.0 µM 14% | [2]; at 1.2 µM 3% | [2]; at 3.7 µM -2% | [2]; at 11.0 µM -3% | [2]; at 33.0 µM -3% | [2]; at 100.0 µM 0% | [3]; at 1.2 µM -1% | [3]; at 3.7 µM 1% | [3]; at 11.0 µM 1% | [3]; at 33.0 µM 4% | [3]; at 100.0 µM -1% | [4]; at 1.2 µM -1% | [4]; at 3.7 µM 1% | [4]; at 11.0 µM 2% | [4]; at 33.0 µM 1% | [4]; at 100.0 µM 0% | [5]; at 1.2 µM 1% | [5]; at 3.7 µM 1% | [5]; [17] 25% | [5]; at 11.0 µM 2% | [5]; at 33.0 µM 2% | [5]; at 100.0 µM 0% | [6]; at 1.2 µM 5% | [6]; at 3.7 µM -11% | [6]; [17] 19% | [6]; at 11.0 µM -4% | [6]; at 33.0 µM 2% | [6]; at 100.0 µM -4% | [7]; at 1.2 µM 2% | [7]; at 3.7 µM 3% | [7]; at 11.0 µM 3% | [7]; at 33.0 µM 3% | [7]; at 100.0 µM 1% | [8]; [17] 1% | [9]; at 1.2 µM -11% | [9]; at 3.7 µM -1% | [9]; at 11.0 µM 1% | [9]; at 33.0 µM -6% | [9]; at 100.0 µM -7% | [10]; [17] 35% | [11]; at 1.2 µM -2% | [11]; at 3.7 µM -8% | [11]; [17] 67% | [11]; at 11.0 µM 0% | [11]; at 33.0 µM -1% | [11]; at 100.0 µM -1% | [12]; at 1.2 µM -1% | [12]; at 3.7 µM -1% | [12]; at 11.0 µM 0% | [12]; at 33.0 µM -1% | [12]; at 100.0 µM -1% | [13]; at 1.2 µM -1% | [13]; at 3.7 µM -1% | [13]; at 11.0 µM -2% | [13]; at 33.0 µM -3% | [13]; at 100.0 µM 0% | [14]; at 1.2 µM 2% | [14]; at 3.7 µM 3% | [14]; at 11.0 µM 1% | [14]; at 33.0 µM 4% | [14]; at 100.0 µM -1% | [15]; [17] 12% | [16]; at 1.2 µM 11% | [16]; at 3.7 µM 8% | [16]; at 11.0 µM 14% | [16]; at 33.0 µM 15% | [16]; at 100.0 µM 20%
active: [5]; [18] 95% | [5]; at 50.0 µM 92.8% | [6]; [18] 97% | [6]; at 50.0 µM 96% | [8]; [18] 91% | [8]; at 50.0 µM 95.8% | [10]; [18] 95% | [10]; at 50.0 µM 90.8% | [11]; [18] 99% | [11]; at 50.0 µM 95.7% | [15]; [18] 97% | [15]; at 50.0 µM 94.3%

CCN(CC)CCNc1ccc([N+](=O)[O-])c2nc3ccc(OC)cc3c(N)c12
inactive: [1]; at 1.2 µM -23% | [1]; at 3.7 µM -13% | [1]; at 11.0 µM 19% | [2]; at 1.2 µM -8% | [2]; at 3.7 µM -14% | [2]; at 11.0 µM -17% | [2]; at 33.0 µM -6% | [2]; at 100.0 µM 54% | [3]; at 1.2 µM 11% | [3]; at 3.7 µM 7% | [3]; at 11.0 µM 30% | [3]; at 33.0 µM 69% | [4]; at 1.2 µM -20% | [4]; at 3.7 µM -20% | [4]; at 11.0 µM -16% | [4]; at 33.0 µM 15% | [5]; at 1.2 µM -3% | [5]; at 3.7 µM -2% | [5]; [17] 13% | [5]; at 11.0 µM 35% | [5]; at 50.0 µM 48.4% | [6]; at 1.2 µM -24% | [6]; at 3.7 µM -19% | [6]; [17] -5% | [6]; at 11.0 µM -8% | [6]; at 33.0 µM 5% | [6]; [18] 21% | [6]; at 50.0 µM -26.1% | [6]; at 100.0 µM 42% | [7]; at 1.2 µM -34% | [7]; at 3.7 µM -29% | [7]; at 11.0 µM -19% | [7]; at 33.0 µM 28% | [8]; [17] -12% | [8]; [18] 48% | [8]; at 50.0 µM 58.4% | [9]; at 1.2 µM 10% | [9]; at 3.7 µM 15% | [9]; at 11.0 µM 22% | [9]; at 33.0 µM 25% | [9]; at 100.0 µM 64% | [10]; [17] 3% | [10]; [18] 33% | [10]; at 50.0 µM 6.25% | [11]; at 1.2 µM -23% | [11]; at 3.7 µM -16% | [11]; [17] -24% | [11]; at 11.0 µM -36% | [11]; at 33.0 µM -17% | [11]; [18] 18% | [11]; at 50.0 µM -0.6% | [11]; at 100.0 µM 64% | [12]; at 1.2 µM 15% | [12]; at 3.7 µM 6% | [12]; at 11.0 µM 10% | [12]; at 33.0 µM 28% | [13]; at 1.2 µM -2% | [13]; at 3.7 µM 4% | [13]; at 11.0 µM 5% | [13]; at 33.0 µM 27% | [14]; at 1.2 µM -8% | [14]; at 3.7 µM -9% | [14]; at 11.0 µM -16% | [14]; at 33.0 µM 10% | [15]; [17] -22% | [15]; at 50.0 µM 68% | [16]; at 1.2 µM 1% | [16]; at 3.7 µM 4% | [16]; at 11.0 µM 7% | [16]; at 33.0 µM 23%
active: [1]; at 33.0 µM 74% | [1]; at 100.0 µM 90% | [3]; at 100.0 µM 79% | [4]; at 100.0 µM 73% | [5]; at 33.0 µM 79% | [5]; [18] 89% | [5]; at 100.0 µM 93% | [7]; at 100.0 µM 88% | [12]; at 100.0 µM 70% | [13]; at 100.0 µM 85% | [14]; at 100.0 µM 82% | [15]; [18] 86% | [16]; at 100.0 µM 86%
